Measurements: PubChem BioAssay AID1159580 (chemical genetic matrix, 2015)
Several values for one entry are separate records, joined by “and”; a condition that tells them apart may be missing. Equal values may be shown once. The campaign covered roughly 5,500 compounds. About 2,000 (36%) were called active. Not shown: some 18% with an inconclusive outcome. Cut-off read from the data, not from the text of the source: active = normalized growth mostly below about 0.91 (no sharp cut-off); inconclusive = no clear call, values can overlap the other calls; inactive = mostly above about 0.92. This is one part of the list.

Experiment: chemical genetic growth profiling, strain panel (AID 1159580);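 note: tested at 20 µM; growth read once vehicle control cultures reached saturation at 30 °C; 1 = growth at the plate median or of vehicle wells; lower values mean less growth of the strain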
Settings: growth OD

Measured: normalized growth

CC12CC3CC(C)(C1)CC(N)(C3)C2
inactive: S. cerevisiae deletion strains, locus YJR075W, strain HOC1, hits give low values 1.01 | S. cerevisiae deletion strains, locus YKL009W, strain mrt4, hits give low values 1.03 | S. cerevisiae deletion strains, locus YKL068W, hits give low values 0.999 | S. cerevisiae deletion strains, locus YKL085W, strain MDH1 (second series), hits give low values 0.996 | S. cerevisiae deletion strains, locus YKL085W, strain MDH1, hits give low values 0.996 | S. cerevisiae deletion strains, locus YKL160W, strain elf1, hits give low values 1 | S. cerevisiae deletion strains, locus YKL190W, strain CNB1, hits give low values 0.999 | S. cerevisiae deletion strains, locus YKR001C, strain vps1, hits give low values 1.02 | S. cerevisiae deletion strains, locus YKR026C, strain gcn3, hits give low values 0.982 | S. cerevisiae deletion strains, locus YKR091W, strain srl3, hits give low values 0.99 | S. cerevisiae deletion strains, locus YLL001W, strain dnm1, hits give low values 0.972 | S. cerevisiae deletion strains, locus YLL026W, hits give low values 0.995 | S. cerevisiae deletion strains, locus YLL041C, strain sdh2, hits give low values 0.997 | S. cerevisiae deletion strains, locus YLR027C, strain aat2, hits give low values 0.991 | S. cerevisiae deletion strains, locus YLR039C, strain RIC1, hits give low values 1.04 | S. cerevisiae deletion strains, locus YLR058C, strain SHM2, hits give low values 0.999 | S. cerevisiae deletion strains, locus YLR102C, strain apc9, hits give low values 0.996 | S. cerevisiae deletion strains, locus YLR113W, strain HOG1, hits give low values 0.996 | S. cerevisiae deletion strains, locus YLR221C, strain rsa3, hits give low values 1 | S. cerevisiae deletion strains, locus YLR258W, strain gsy2, hits give low values 1 | S. cerevisiae deletion strains, locus YLR262C, strain YPT6 (second series), hits give low values 1 | S. cerevisiae deletion strains, locus YLR262C, strain YPT6, hits give low values 0.979 | S. cerevisiae deletion strains, locus YLR268W, strain sec22, hits give low values 1.07 | S. cerevisiae deletion strains, locus YLR320W, strain mms22, hits give low values 1 | S. cerevisiae deletion strains, locus YLR330W, strain CHS5, hits give low values 1 | S. cerevisiae deletion strains, locus YLR342W, strain FKS1 (second series), hits give low values 1.01 | S. cerevisiae deletion strains, locus YLR342W, strain FKS1, hits give low values 0.985 | S. cerevisiae deletion strains, locus YLR357W, strain rsc2, hits give low values 0.969 | S. cerevisiae deletion strains, locus YLR370C, strain arc18, hits give low values 0.995 | S. cerevisiae deletion strains, locus YLR371W, strain rom2, hits give low values 1.01 | S. cerevisiae deletion strains, locus YLR384C, strain iki3, hits give low values 0.99 | S. cerevisiae deletion strains, locus YLR418C, strain cdc73, hits give low values 1.01 | S. cerevisiae deletion strains, locus YML016C, strain PPZ1, hits give low values 0.998 | S. cerevisiae deletion strains, locus YML032C, strain rad52, hits give low values 1.02 | S. cerevisiae deletion strains, locus YML120C, strain ndi1, hits give low values 1 | S. cerevisiae deletion strains, locus YML124C, strain tub3, hits give low values 1.01 | S. cerevisiae deletion strains, locus YMR058W, strain fet3, hits give low values 0.993 | S. cerevisiae deletion strains, locus YMR078C, strain ctf18, hits give low values 1 | S. cerevisiae deletion strains, locus YMR125W, strain sto1, hits give low values 0.975 | S. cerevisiae deletion strains, locus YMR129W, hits give low values 0.979 | S. cerevisiae deletion strains, locus YMR205C, strain PFK2, hits give low values 0.993 | S. cerevisiae deletion strains, locus YMR223W, strain ubp8, hits give low values 0.986 | S. cerevisiae deletion strains, locus YMR231W, strain pep5, hits give low values 0.982 | S. cerevisiae deletion strains, locus YMR263W, strain SAP30, hits give low values 1.01 | S. cerevisiae deletion strains, locus YMR307W, strain GAS1, hits give low values 0.964 and 0.971 | S. cerevisiae deletion strains, locus YNL067W, strain RPL9B, hits give low values 1.02 | S. cerevisiae deletion strains, locus YNL071W, strain lat1, hits give low values 0.986 | S. cerevisiae deletion strains, locus YNL128W, strain TEP1, hits give low values 1.01 | S. cerevisiae deletion strains, locus YNL153C, strain GIM3, hits give low values 1.01 | S. cerevisiae deletion strains, locus YNL175C, strain NOP13, hits give low values 0.994 | S. cerevisiae deletion strains, locus YNL183C, strain NPR1, hits give low values 0.935 | S. cerevisiae deletion strains, locus YNL197C, strain WHI3, hits give low values 1 | S. cerevisiae deletion strains, locus YNL209W, strain ssb2, hits give low values 0.992 | S. cerevisiae deletion strains, locus YNL224C, strain SQS1, hits give low values 1 | S. cerevisiae deletion strains, locus YNL233W, strain BNI4, hits give low values 1.01 | S. cerevisiae deletion strains, locus YNL248C, strain rpa49, hits give low values 0.961 | S. cerevisiae deletion strains, locus YNL250W, strain rad50, hits give low values 1.01 | S. cerevisiae deletion strains, locus YNL271C, strain bni1, hits give low values 1.01 | S. cerevisiae deletion strains, locus YNL298W, strain CLA4, hits give low values 1 | S. cerevisiae deletion strains, locus YNL307C, strain MCK1, hits give low values 1.01 | S. cerevisiae deletion strains, locus YNL322C, strain KRE1 (second series), hits give low values 0.993 | S. cerevisiae deletion strains, locus YNL322C, strain KRE1, hits give low values 0.998 and 0.989 | S. cerevisiae deletion strains, locus YNR049C, strain mso1, hits give low values 0.986 | S. cerevisiae deletion strains, locus YNR052C, strain pop2, hits give low values 1.01 | S. cerevisiae deletion strains, locus YOL006C, strain TOP1, hits give low values 1.05 | S. cerevisiae deletion strains, locus YOL012C, strain htz1 1.4 | S. cerevisiae deletion strains, locus YOL147C, strain pex11, hits give low values 1 | S. cerevisiae deletion strains, locus YOR001W, strain rrp6, hits give low values 0.985 | S. cerevisiae deletion strains, locus YOR061W, strain CKA2, hits give low values 1 | S. cerevisiae deletion strains, locus YOR069W, strain VPS5, hits give low values 1.01 | S. cerevisiae deletion strains, locus YOR070C, strain gyp1, hits give low values 0.991 | S. cerevisiae deletion strains, locus YOR080W, strain dia2, hits give low values 0.986 | S. cerevisiae deletion strains, locus YOR083W, strain WHI5 (second series), hits give low values 1.03 | S. cerevisiae deletion strains, locus YOR083W, strain WHI5, hits give low values 0.977 | S. cerevisiae deletion strains, locus YOR106W, strain vam3, hits give low values 0.993 | S. cerevisiae deletion strains, locus YOR136W, strain idh2, hits give low values 1.01 | S. cerevisiae deletion strains, locus YOR144C, strain elg1, hits give low values 1.01 | S. cerevisiae deletion strains, locus YOR184W, strain ser1, hits give low values 1.01 | S. cerevisiae deletion strains, locus YOR231W, strain MKK1, hits give low values 0.995 | S. cerevisiae deletion strains, locus YOR265W, strain rbl2, hits give low values 0.989 | S. cerevisiae deletion strains, locus YOR270C, strain vph1, hits give low values 0.921 | S. cerevisiae deletion strains, locus YOR290C, strain snf2, hits give low values 0.997 | S. cerevisiae deletion strains, locus YOR316C, strain cot1, hits give low values 1 | S. cerevisiae deletion strains, locus YPL051W, strain arl3, hits give low values 0.986 | S. cerevisiae deletion strains, locus YPL055C, strain LGE1, hits give low values 1 | S. cerevisiae deletion strains, locus YPL078C, strain atp4, hits give low values 0.986 | S. cerevisiae deletion strains, locus YPL106C, strain sse1, hits give low values 1.01 | S. cerevisiae deletion strains, locus YPL240C, strain hsp82, hits give low values 0.998 | S. cerevisiae deletion strains, locus YPL241C, strain CIN2, hits give low values 1 | S. cerevisiae deletion strains, locus YPL256C, strain CLN2, hits give low values 0.971 | S. cerevisiae deletion strains, locus YPR119W, strain clb2, hits give low values 1 | S. cerevisiae deletion strains, locus YPR141C, strain kar3, hits give low values 1.01 | S. cerevisiae deletion strains, locus YPR163C, strain tif3, hits give low values 1.01 | S. cerevisiae deletion strains, locus YPR167C, strain met16, hits give low values 1 | S. cerevisiae deletion strains, strain wtn01, hits give low values 1.02 | S. cerevisiae strains, strain wild type, hits give low values 1.01
